Laboratory results as given in PubChem BioAssay.

Assay: probe aInhba binding on compound microarray – biochemical, small-molecule microarray, 635/667 nm fluorescence, primary screen (AID 1148);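 note: score merges 667nm spot fluorescence with signal-to-noise for antibody binding to printed compounds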
Details: higher = more signal

With `[N-]=[N+]=Nc1ccccc1C[C@@]1(C(=O)NCC(O)CO)N=C(c2ccc(OCCCO)cc2)O[C@@H]1c1ccccc1` (stereo not given in full) as the molecule, how does the composite z-score read?
The composite z-score was 0.0047.

For `C=C(CCCC)/C(=C/C[C@H](OC(=O)c1ccncc1)c1cccc(OCCO)c1)c1cnc2ccccc2c1`, which composite z-score is on record?
The composite z-score was 0.0155.

Which composite z-score does the source give for `COCCOC(=O)N1C(=O)[C@@]2(c3cc(C#Cc4ccc(OC)cc4)ccc31)[C@H](c1ccc(OCCO)cc1)N1[C@H](c3ccccc3)[C@H](c3ccccc3)OC(=O)[C@H]1[C@@H]2C(=O)NC[C@H](O)c1ccccc1` here?
The composite z-score was 0.0301.

For `CCOC(=O)C1=CC[C@@H](c2ccc(OC)cc2)N(S(=O)(=O)c2ccc(C)cc2)[C@H]1c1ccc(C)cc1`, which composite z-score is on record?
Its composite z-score is 0.1.

With `COCCOC(=O)N1C(=O)[C@@]2(c3cc(C#CCCO)ccc31)[C@H](c1ccc(OCCO)cc1)N1[C@H](c3ccccc3)[C@H](c3ccccc3)OC(=O)[C@H]1[C@@H]2C(=O)N1CCCCCCC1` as the molecule, how does the composite z-score read?
Its composite z-score is 1.48.

For `COC(=O)[C@@]1(Cc2ccc(F)cc2)[C@H]2c3cc(C(=O)N4CCCC4)n(Cc4cc(F)cc5c4OCOC5)c3C[C@H]2CN1C(=O)c1ccccc1`, which composite z-score is on record?
The composite z-score was 0.328.

With `C=C(CCCC)/C(=C/C[C@H](OC(=O)c1ccncc1)c1ccc(OCCO)cc1)c1cnc2ccccc2c1` as the molecule, how does the composite z-score read?
Its composite z-score is -0.0221.

Which composite z-score does the source give for `C=CCOC(=O)[C@@H]1[C@H]2C(=O)O[C@H](c3ccccc3)[C@H](c3ccccc3)N2[C@H](c2ccc(OCCOC(=O)[C@H]3C[C@H]4C(=O)N5CCC[C@H]5C(=O)N4[C@H]3c3cccc(OCCO)c3)cc2)[C@@]12C(=O)Nc1ccc(I)cc12` here?
The composite z-score was -0.0552.

With `COc1ccc([Si](C)(C)[C@H]2[C@H](CC(=O)N3Cc4ccccc4C[C@H]3CO)O[C@@]3(C(=O)N(C)c4c(Br)cc(C)cc43)[C@@H]2C)cc1` as the molecule, how does the composite z-score read?
Its composite z-score is -0.0087.

For `CCCC[C@H]1OB(O)C[C@H]2C1=C(COc1ccccc1)C[C@H]1C(=O)C=CC(=O)[C@H]12`, which composite z-score is on record?
The composite z-score was -0.158.

With `COCCOC(=O)N1C(=O)[C@@]2(c3cc(C#CCC(C(=O)OC)C(=O)OC)ccc31)[C@H](C(=O)Nc1nc3ccccc3s1)[C@H]1C(=O)O[C@H](c3ccccc3)[C@H](c3ccccc3)N1[C@@H]2c1ccc(O)cc1` as the molecule, how does the composite z-score read?
The composite z-score was 0.326.

Which composite z-score does the source give for `COC(=O)[C@@]1(Cc2ccc(OC)cc2)[C@H]2c3cc(C(=O)N4CCCC4)n(Cc4ccc(Cl)c(C(F)(F)F)c4)c3C[C@H]2CN1C(=O)c1ccccc1` here?
The composite z-score was 0.728.

With `Cc1ccc(F)cc1S(=O)(=O)N[C@H]1CCN(Cc2ccc(OC(C)C)cc2)C1` as the molecule, how does the composite z-score read?
Its composite z-score is -0.0963.

Which composite z-score does the source give for `COCCOC(=O)N1C(=O)[C@@]2(c3cc(C#CCNC(N)=O)ccc31)[C@H](C(=O)Nc1nc3ccccc3s1)[C@H]1C(=O)O[C@H](c3ccccc3)[C@H](c3ccccc3)N1[C@@H]2c1ccccc1OCCO` here?
Its composite z-score is 0.152.

Which composite z-score does the source give for `CCCCC(O)C1C=CC2C(=O)N(c3ccccc3)C(=O)C2N1Nc1ccc([N+](=O)[O-])cc1` (stereo not given) here?
Its composite z-score is 0.215.

With `CCCN1C(=O)[C@@]2(c3ccc([N+](=O)[O-])cc3)CC(=O)N(CC34CC5CC(CC(C5)C3)C4)[C@@H]2c2ccc(CO)cc21` as the molecule, how does the composite z-score read?
Its composite z-score is 0.0588.

With `O=C1C=C(c2ccccc2)C(=O)C2=C1CC([C@H]1Oc3ccccc3S(=O)(=O)N3CCC[C@@H]13)=CC2` as the molecule, how does the composite z-score read?
Its composite z-score is -0.235.

For `O=C1[C@H]2C=C(I)[C@H](C[C@@H]2OCCCCCCO)[C@@]12CO2`, which composite z-score is on record?
The composite z-score was 0.255.

Which composite z-score does the source give for `N#Cc1ccc(-c2cccc(=O)o2)cc1` here?
The composite z-score was 0.085.

For `N#Cc1ccc(NN2C(C(O)C3CC=CCC3)C=CC3C(=O)N(c4ccccc4)C(=O)C32)cc1` (stereo not given), which composite z-score is on record?
Its composite z-score is -0.0131.

Which composite z-score does the source give for `COC(=O)C(CC#Cc1ccc2c(c1)[C@]1(C(=O)N2)[C@H](c2ccc(OCCO)cc2)N2[C@H](c3ccccc3)[C@H](c3ccccc3)OC(=O)[C@H]2[C@@H]1C(=O)N1CCCCCCC1)C(=O)OC` here?
Its composite z-score is 1.88.

Which composite z-score does the source give for `COCCOC(=O)N1C(=O)[C@@]2(c3ccccc31)[C@H](c1ccc(O)cc1)N1[C@H](c3ccccc3)[C@H](c3ccccc3)OC(=O)[C@H]1[C@@H]2C(=O)N1CCCCCCC1` here?
The composite z-score was 2.08.

With `COc1ccc(C(O)C2C=CC3C(=O)N(c4ccccc4)C(=O)C3N2Nc2ccc([N+](=O)[O-])cc2)c2ccccc12` (stereo not given) as the molecule, how does the composite z-score read?
Its composite z-score is 0.12.

Which composite z-score does the source give for `O=C1c2ccccc2[C@@]2(Cc3ccccc3N(Cc3ccccc3)C2=O)[C@H](c2ccc(CO)cc2)N1Cc1ccccc1Cl` here?
The composite z-score was -0.13.

With `O=C1[C@@H]2[C@@H](CC(COc3ccccc3)=C([C@H](O)CCc3ccccc3)[C@@H]2CO)C(=O)N1Cc1ccccc1` as the molecule, how does the composite z-score read?
The composite z-score was -0.274.

Which composite z-score does the source give for `COCCOC(=O)N1C(=O)[C@@]2(c3cc(C#CCC(C(=O)OC)C(=O)OC)ccc31)[C@H](C(N)=O)[C@H]1C(=O)O[C@H](c3ccccc3)[C@H](c3ccccc3)N1[C@@H]2c1ccc(O)cc1` here?
The composite z-score was -0.0405.

Which composite z-score does the source give for `CN(C)CCCNC(=O)[C@@]1(C)c2ccccc2C(=O)N(Cc2ccc(OC(F)(F)F)cc2)[C@H]1c1ccc(CO)cc1` here?
The composite z-score was 0.0778.

For `CCCC=C(CCC)[C@@H](NC(=O)OCC(C)C)c1ccc(C(=O)OC)cc1`, which composite z-score is on record?
Its composite z-score is -0.154.

For `COc1ccc(CCNC(=O)[C@@H]2c3ccccc3C(=O)N(Cc3ccccc3OC)[C@H]2c2ccc(CO)cc2)cc1`, which composite z-score is on record?
The composite z-score was 0.0028.

For `CCCC#C[Si](O[C@H](CC)c1cn(Cc2ccccc2)nn1)(C(C)C)C(C)C`, which composite z-score is on record?
Its composite z-score is 0.0541.

Which composite z-score does the source give for `[N-]=[N+]=NCc1ccccc1[C@@H]1OC(c2ccc(OCCCO)cc2)=N[C@]1(Cc1ccccc1N=[N+]=[N-])C(=O)O` here?
Its composite z-score is 0.587.

For `CN(C)CCCNC(=O)[C@@H]1c2ccccc2C(=O)N(Cc2ccccc2C(F)(F)F)[C@H]1c1ccc(CO)cc1`, which composite z-score is on record?
The composite z-score was -0.16.

Which composite z-score does the source give for `C=CCNC(=O)[C@H]1[C@@H]2C(=O)O[C@@H](c3ccccc3)[C@@H](c3ccccc3)N2[C@@H](c2ccc(OCCO)cc2)[C@]12C(=O)Nc1ccccc12` here?
The composite z-score was -0.244.

Which composite z-score does the source give for `O=C1O[C@@H](c2ccccc2)[C@@H](c2ccccc2)N2[C@@H](c3ccccc3OCCO)[C@]3(C(=O)Nc4ccc(C#CCCO)cc43)[C@@H](C(=O)NC[C@H](O)c3ccccc3)[C@H]12` here?
The composite z-score was 1.17.

For `C[C@]1(C(=O)O)c2ccccc2C(=O)N(Cc2cc(F)cc(C(F)(F)F)c2)[C@H]1c1ccc(CO)cc1`, which composite z-score is on record?
Its composite z-score is -0.152.
